# From PubChem
# TDP1 block: qHTS Assay for Inhibitors of Tyrosyl-DNA Phosphodiesterase (TDP1) | 350,000 tested, 0.28% active | Potency, µM (top dose mostly 130 µM), without a hit: at the highest dose activity change, negative = inhibition, actives largely listed as inhibitors | recombinant TDP1, AlphaScreen DNA substrate cleavage; note: potency is the fitted concentration of half-maximal effect; % is set by controls: 0 for no effect and ±100 for the full control effect; nearly all actives have a fitted effect of over 40% in size
# Target sequence (Q9NUW8 whole entry, looked up): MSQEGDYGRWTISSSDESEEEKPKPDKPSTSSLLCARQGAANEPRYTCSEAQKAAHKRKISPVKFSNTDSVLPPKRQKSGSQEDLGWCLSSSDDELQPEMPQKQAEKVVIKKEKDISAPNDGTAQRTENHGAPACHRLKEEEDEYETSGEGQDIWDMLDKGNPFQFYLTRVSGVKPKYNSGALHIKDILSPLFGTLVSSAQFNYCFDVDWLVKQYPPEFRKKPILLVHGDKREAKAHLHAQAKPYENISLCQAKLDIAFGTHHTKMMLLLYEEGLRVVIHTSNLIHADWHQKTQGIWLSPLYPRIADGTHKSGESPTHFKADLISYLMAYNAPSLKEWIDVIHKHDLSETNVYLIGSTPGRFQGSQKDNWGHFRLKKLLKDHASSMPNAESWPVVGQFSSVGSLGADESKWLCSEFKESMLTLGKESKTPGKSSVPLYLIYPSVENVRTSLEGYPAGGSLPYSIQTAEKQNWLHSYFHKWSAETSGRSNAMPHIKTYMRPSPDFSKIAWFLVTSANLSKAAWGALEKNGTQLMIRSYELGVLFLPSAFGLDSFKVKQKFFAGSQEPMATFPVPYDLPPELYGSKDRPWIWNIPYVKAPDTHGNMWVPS
#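 Compounds were preincubated with Tdp1 (1 nM final) for 15 min at room temperature before substrate (15 nM final) started a 5 min reaction; beads (10 ug/ml final) were then added for 10 min before AlphaScreen detection.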
# TGFb SMAD3 inh: qHTS for Inhibitors of TGF-b; Potency, µM (series often up to 46.1 µM), inactives show at the top dose activity, negative = inhibition, most hits filed as inhibitors; 410,000 tested, 1.2% active; HepG2 CAGA-GFP TGF-b/SMAD3 reporter, GFP fluorescence, 18 h; TGF-beta stimulated, 500 pg/mL final; note: potency is the fitted concentration of half-maximal effect; % is set by controls: 0 for no effect and ±100 for the full control effect; nearly all actives have a fitted effect of over 65% in size
#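 First, reporter cells (HEPG2 CAGA-GFP) rested 2 h at 37 degrees C. Next, compounds were pinned in and TGF-beta added to 500 pg/mL final. After 18 h, GFP was imaged per cell and summed per well.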
# HepG2 tox: qHTS for Inhibitors of TGF-b: Cytotox Counterscreen. 410,000 tested, 0.76% active. HepG2 CAGA-GFP viability, ATP luminescence, 18 h. Potency, µM (series often up to 46.1 µM), for inactives: top-dose activity change, negative = cytotoxicity, most hits filed as cytotoxic; note: potency is the fitted concentration of half-maximal effect
#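 CellTiter-Glo luminescence gave cytotoxicity after 18 hours at 37 degrees C. The cells were HepG2 CAGA-GFP in 1% FBS DMEM, stimulated with 500 pg/mL TGF-beta after compound addition. %Activity was normalised to no-cell wells (complete cell-killing) and DMSO (no toxicity), and curves were fitted and classified.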
# TDP1 cell noCPT: qHTS for Inhibitors of human tyrosyl-DNA phosphodiesterase 1 (TDP1): qHTS in cells in absence of CPT; AID 686978, 2013; Potency, µM (top dose mostly 46.2 µM), for inactives: top-dose activity change, negative = growth inhibition, usual class: inhibitors; 420,000 tested, 15% active; DT40 Tdp1-/- hTDP1 cells, no CPT, ATP luminescence, 48 h; note: potency is the fitted concentration of half-maximal effect; % is set by controls: 0 for no effect and ±100 for the full control effect; nearly all actives have a fitted effect of over 55% in size
#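 Chicken DT40 Tdp1-/- cells stably complemented with human TDP1 were seeded at 400 cells/well with DMSO in place of 20 nM camptothecin. After compound pinning, cells grew at least 48 hr at 37 °C; viability read by CellTiter-Glo luminescence.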
# IL1B secr inh: qHTS for Inhibitors of Inflammasome Signaling: IL-1-beta AlphaLISA Primary Screen. THP-1 LPS/ATP IL-1B secretion, AlphaLISA, 16 h; hits give low values. activity change, % at 57.5 µM. 360,000 tested, 4.7% active. AID 743279, 2014; in the data active = activity change below about -50%; inconclusive = mostly about -30% to -49%; note: % is set by controls: 0 for no effect and ±100 for the full control effect
#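 THP-1 cells pretreated 1 hr with compounds (up to 57.5 uM final), then stimulated with LPS (250 ng/mL final) plus ATP (1.25 mM final); secreted IL-1B measured by AlphaLISA after 16 hr, decreased signal indicating inhibition.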
# TDP1 cell CPT: qHTS for Inhibitors of human tyrosyl-DNA phosphodiesterase 1 (TDP1): qHTS in cells in presence of CPT; chicken DT40 Tdp1-/-;hTDP1 cells + 20 nM CPT, ATP luminescence, 48 h; Potency, µM (top dose mostly 46.2 µM), inactives show top-dose activity change, negative = growth inhibition, most hits filed as inhibitors; 420,000 tested, 12% active; note: potency is the fitted concentration of half-maximal effect; % is set by controls: 0 for no effect and ±100 for the full control effect; nearly all actives have a fitted effect of over 55% in size
#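 Chicken DT40 Tdp1-/- cells stably complemented with human TDP1 were seeded at 400 cells/well in medium containing 20 nM camptothecin, exposed to pin-transferred compounds, and grown at 37 °C for at least 48 hr. Viability was read as ATP luminescence.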
# The depositor's hits bear a star; ? = inconclusive; nt = no result shown. Hits are enriched below; roughly 18% of the tested compounds scored in any of these assays. Unless noted, calls come from the whole dose curve; as a rule, active = well fitted curve in the direction sought with a large enough effect; inconclusive = small, poorly fitted or top-dose-only effect, or another doubt; inactive = no such curve, though single readings can be large; an effect the other way counts as inactive or inconclusive.
SMILES,TDP1 block,TGFb SMAD3 inh,HepG2 tox,TDP1 cell noCPT,IL1B secr inh,TDP1 cell CPT
CC1Cc2cc(S(=O)(=O)N3CCC(C(=O)Nc4ccccn4)CC3)ccc2N1C(=O)C1CCC1 (stereo not drawn),3%,-3%,-17%,21µM*,?,18µM*
Cc1ccc([C@H]2C[C@H](O)[C@@H](n3cc(-c4ccc(F)cc4)nn3)CN2C(=O)c2cccs2)cc1,nt,-3%,-18%,18µM*,-11,?
Clc1cccc(Nc2c3c(nc4ncnn24)CCC3)c1,8%,?,-2%,?,32,?
O=C(O)C1=CC2C=C(Cl)C=CC2OC1=O (stereo not drawn),nt,0%,-4%,?,33,5%
COC(=O)CNC(=O)[C@@]1(C)C=C[C@@H](Cc2ccccc2)N1C(C)=O,0%,nt,nt,nt,nt,nt
CCN(CC)CCCNC(=S)N1CCN(c2nc3ccccc3n2CC)CC1,nt,10%,-12%,1%,-19,33%
CCc1ccc2[nH]c(C(=O)Nc3ccc4c(c3)OCO4)cc2c1,nt,0%,-10%,?,-19,-6%
Cc1csc(=O)n1CCC(=O)OCC(=O)Nc1ccc(F)c(F)c1F,0%,12%,19%,-2%,3,0%
Cc1ccc(Nc2nc(NCc3ccco3)nc3nccnc23)cc1Cl,2%,-4%,-1%,-20%,nt,-20%
Cc1ccc(-n2nc(C)c3c(C)c(CCC(=O)NCc4ccccc4Cl)c(C)nc32)cc1,0%,nt,1%,?,nt,16µM*
Clc1ccc(CN2CCC(Cc3ccccc3)CC2)cc1,0%,?,-54%,?,-96*,-29%
CC(=O)Nc1ccc(C(=O)N2CCCCC2c2cc(C(=O)Nc3ccccc3Cl)no2)cc1 (stereo not drawn),nt,10%,4%,-1%,0,-18%
Cc1ccc(-c2csc3ncnc(-n4nnc5ccccc54)c23)cc1C,1%,0%,-15%,?,0,21µM*
CCc1ccccc1N(C(=O)c1snc(C(N)=O)c1N)C(C(=O)NCC1CCCO1)c1c[nH]c2ccccc12 (stereo not drawn),11%,?,-2%,21µM*,-24,?
COc1ccccc1NC(=O)c1cc(Br)ccc1Cl,-2%,16%,-11%,1%,57,-3%
CC(=O)N1CCOc2cc(S(=O)(=O)NCc3ccccc3Cl)c(C)cc21,-3%,?,-28%,-15%,nt,3%
NC(=O)CC(NC(=O)c1ccccc1)c1ccc(NC2CCCC2)c([N+](=O)[O-])c1 (stereo not drawn),-1%,-11%,2%,18µM*,-1,4.6µM*
CCC1CCc2sc(C(=O)NCC(c3ccccc3OC)N3CCCC3)cc2C1 (stereo not drawn),2%,?,-44%,21µM*,-22,16µM*
COc1ccc(/C=C2/SC(=O)N(CCC(=O)Nc3ccc(C)cc3)C2=O)cc1OC,4%,nt,nt,nt,nt,nt
CCCC[C@@H]1CCCO[C@@](C(=O)NCc2ccccc2)(C(F)(F)F)C1,-1%,-13%,-15%,nt,nt,nt
